# Assay results as given in PubChem BioAssay (EPA / NIEHS).
# “And” between values parts separate entries of the source, which are not always exact repeats. Identical values can stand only once. Records with an inconclusive call do not appear. Some structures have more than one record in an assay (separate samples or runs), and their calls can disagree. The source made the active and inactive calls. How the source made its calls, unless noted: active means hit-call score of the fitted dose curve at least 0.9, where 1 is the maximum; inactive means score below 0.9.
# What was measured:
# [1] = ACEA_ER_80hr: ACEA Biosciences xCELLigence Real-Time Cell Analysis on Estrogen Receptor Agonism for Proliferation (AID 2282667; active means hit-call score of the fitted dose curve at least 0.9, where 1 is the maximum); settings: T47D proliferation, impedance (xCELLigence), 80 h
# Method in brief: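 Impedance readout (RT-CES) of T47D proliferation at 80 h post-dose; gain of signal vs DMSO baseline. Compounds: 8 conc, 1:4 serial, top 100 uM final, ≤0.5% DMSO; biological duplicate.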
# [2] = APR_HepG2_CellCycleArrest_24hr: Apredica 24-hour HepG2 Assay for Cell Cycle Arrest (AID 2282905); settings: imaging, actives raise or lower the signal;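 further: cell cycle arrest scored as ratio of 2N to 4N nuclear DNA content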
# Method in brief: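 Cell cycle arrest is scored from nuclear DNA content measured by high-content imaging of Hoechst 33342-stained HepG2 cells following 24-hour treatment at ten concentrations up to 200 uM, with DMSO as baseline.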
# [3] = APR_HepG2_CellCycleArrest_1hr: Apredica 1-hour HepG2 Assay for Cell Cycle Arrest (AID 2282666); settings: high-content imaging, actives raise or lower the signal
# Method in brief: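 HepG2 cells exposed for 1 h to 0.39–200 uM compound (0.5% DMSO). Fixed, Hoechst-stained nuclei imaged by ArrayScan; DNA content quantified by Cell Cycle analysis; bidirectional fit against DMSO.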
# [4] = APR_HepG2_CellLoss_1hr: Apredica 1-hour HepG2 Assay for Cell Loss (AID 2282668); settings: high-content imaging;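 further: curves fitted both ways against DMSO so gain or loss of cells counts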
# Method in brief: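 HepG2 cells were treated for 1 h with compound at 0.39–200 uM, in duplicate, in 0.5% DMSO. After formaldehyde fixation, Hoechst 33342-stained nuclei were imaged on an ArrayScan to count cells. Data were fitted bidirectionally versus DMSO.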
# [5] = APR_HepG2_MicrotubuleCSK_1hr: Apredica 1-hour HepG2 Assay for Microtubule CSK Stabilty (AID 2282669); settings: HepG2 microtubule cytoskeleton imaging, actives raise or lower the signal
# Method in brief: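 HepG2 cells exposed 1 h to 0.39–200 uM compound (0.5% DMSO, duplicates), then formaldehyde-fixed, permeabilized and immunostained for alpha-tubulin with Hoechst nuclei. Imaged by ArrayScan high-content analysis; bidirectional fit versus DMSO.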
# [6] = APR_HepG2_NuclearSize_1hr: Apredica 1-hour HepG2 Assay for Nuclear Size (AID 2282670); settings: high-content imaging, actives raise or lower the signal
# Method: (§1) APR_HepG2_1hr is a cell-based, multiplexed-readout assay that uses HepG2, a human liver cell line, with measurements taken at 1 hour after chemical dosing in a 384-well plate.APR_HepG2_NuclearSize_1hr is one of 10 assay component(s) measured or calculated from the APR_HepG2_1hr assay. It is designed to make measurements of cell phenotype, a form of morphology reporter, as detected with fluorescence intensity signals by HCS Fluorescent Imaging technology.Data from the assay component APR_HepG2_NuclearSize_1hr was analyzed into 1 assay endpoint. This assay endpoint, APR_HepG2_NuclearSize_1hr, was analyzed with bidirectional fitting relative to DMSO as the negative control and baseline of activity. Using a type of morphology reporter, measures of all nuclear dna for gain or loss-of-signal activity can be used to understand the signaling at the nuclear-level. Furthermore, this assay endpoint can be referred to as a primary readout, because this assay has produced multiple assay endpoints where this one serves a signaling function. To generalize the intended target to other relatable targets, this assay endpoint is annotated to the cell morphology intended target family, where the subfamily is organelle conformation.
# (§2) Cells were treated with dimethyl sulfoxide (DMSO) as a solvent control at a final concentration of 0.5% v/v or with compounds in DMSO with a resulting final DMSO concentration of 0.5% v/v. Compound treatment was done at concentrations of 0.39, 0.78, 1.56, 3.12, 6.24, 12.5, 25, 50, 100, and 200 uM in duplicate on each plate. Cells were treated with compounds for 1, 24, or 72 hr. Carbonyl […] m-chloro-phenylhydrazone (CCCP) and taxol were used as positive controls for mitochondrial function and cytoskeletal stability, respectively; DMSO served as the negative control for this experiment. Cells were fixed by the direct addition of 50 uL formaldehyde in Hank's Balanced Salt Solution (HBSS) to a final concentration of 3.7%. After incubation in the fixation medium for 30 min at room temperature (293-298 K), cells were rinsed twice with HBSS and treated with cell permeabilization buffer (16 uL of 0.5% Triton X-100) for 10 min at room temperature (293-298 K) before labeling. For mitochondrial membrane potential and mitochondrial measurements, pre-fixed cells were incubated with 50 uL of MitoTracker Red CMXRos (Invitrogen) at a concentration of 250 nM for 30 min before fixation. In the remaining cases, post-fixed cells were labeled by incubation with a multiplexed mixture of primary antibodies in HBSS for 60 min at room temperature (293-298 K) to detect immunoreactivity of c-Jun (1:500), phospho-histone H3 (1:100), phospho-histone H2A.x (1:200), p53 (1:400), alpha-tubulin (1:200) and Hoechst 33342 (2 ug/mL). Cells were labeled for multiplexed imaging on two separate plates: a) Hoechst 33342, MitoTracker Red, phospho-histone H3, and alpha-tubulin, and b) Hoechst 33342, phospho-histone H2A.x, and c-Jun. A final rinse with HBSS (50 uL) was performed before analysis. The primary and secondary antibodies for the proteins were phospho-histone H3 (rabbit anti-phospho-histone H3 and FITC-donkey anti-rabbit IgG), phospho-histone H2A.x (mouse anti-phospho-histone H2A.x and FITC-donkey anti-mouse IgG), c-Jun (rabbit anti-phospho-c-Jun and Cy3-donkey anti-rabbit IgG), p53 (sheep anti-p53 and Cy5-donkey anti-sheep IgG), alpha-tubulin (mouse anti-alpha-tubulin and Cy5-donkey anti-mouse IgG). […]
# [7] = APR_HepG2_MitoticArrest_1hr: Apredica 1-hour HepG2 Assay for Mitotic Arrest (AID 2282672); settings: high-content imaging, actives raise or lower the signal
# Method: APR_HepG2_1hr is a cell-based, multiplexed-readout assay that uses HepG2, a human liver cell line, with measurements taken at 1 hour after chemical dosing in a 384-well plate.APR_HepG2_MitoticArrest_1hr is one of 10 assay component(s) measured or calculated from the APR_HepG2_1hr assay. It is designed to make measurements of cell phenotype, a form of morphology reporter, as detected with fluorescence intensity signals by HCS Fluorescent Imaging technology.Data from the assay component APR_HepG2_MitoticArrest_1hr was analyzed into 1 assay endpoint. This assay endpoint, APR_HepG2_MitoticArrest_1hr, was analyzed with bidirectional fitting relative to DMSO as the negative control and baseline of activity. Using a type of morphology reporter, measures of protein for gain or loss-of-signal activity can be used to understand the signaling at the pathway-level as they relate to the gene . Furthermore, this assay endpoint can be referred to as a primary readout, because this assay has produced multiple assay endpoints where this one serves a signaling function. To generalize the intended target to other relatable targets, this assay endpoint is annotated to the cell cycle intended target family, where the subfamily is arrest.
# as §2
# [8] = APR_HepG2_P-H2AX_1hr: Apredica 1-hour HepG2 Assay for H2AX Phosphorylation (AID 2282673); settings: high-content imaging, actives raise or lower the signal
# Method in brief: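 HepG2 dosed 1 hr at 0.39-200 uM (0.5% DMSO final), duplicate. Fixed in 3.7% formaldehyde, Triton permeabilized, immunostained for phospho-histone H2A.x (1:200) with Hoechst 33342; ArrayScan 20x imaging, bidirectional fit vs DMSO.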
# [9] = APR_HepG2_MitoMass_1hr: Apredica 1-hour HepG2 Assay for Mitochondrial Mass (AID 2282674); settings: high-content imaging, actives raise or lower the signal
# Method: as §1, with “plate.APR_HepG2_MitoMass_1hr” for “plate.APR_HepG2_NuclearSize_1hr”, “APR_HepG2_MitoMass_1hr” for “APR_HepG2_NuclearSize_1hr”, “APR_HepG2_MitoMass_1hr,” for “APR_HepG2_NuclearSize_1hr,”, “reporter,” for “reporter, measures of all nuclear dna for”, “understand changes in” for “understand”, “signaling.” for “signaling at the nuclear-level.”
# as §2
# [10] = APR_HepG2_MitoMembPot_1hr: Apredica 1-hour HepG2 Assay for Mitochondrial Membrane Potential (AID 2282675); settings: imaging, actives raise or lower the signal
# Method: APR_HepG2_1hr is a cell-based, multiplexed-readout assay that uses HepG2, a human liver cell line, with measurements taken at 1 hour after chemical dosing in a 384-well plate.APR_HepG2_MitoMembPot_1hr is one of 10 assay component(s) measured or calculated from the APR_HepG2_1hr assay. It is designed to make measurements of dye binding, a form of membrane potential reporter, as detected with fluorescence intensity signals by HCS Fluorescent Imaging technology.Data from the assay component APR_HepG2_MitoMembPot_1hr was analyzed into 1 assay endpoint. This assay endpoint, APR_HepG2_MitoMembPot_1hr, was analyzed with bidirectional fitting relative to DMSO as the negative control and baseline of activity. Using a type of membrane potential reporter, gain or loss-of-signal activity can be used to understand changes in the signaling. Furthermore, this assay endpoint can be referred to as a primary readout, because this assay has produced multiple assay endpoints where this one serves a signaling function. To generalize the intended target to other relatable targets, this assay endpoint is annotated to the cell morphology intended target family, where the subfamily is organelle conformation.
# as §2
smiles,measurement,setting,value
O=S(=O)(O)C(F)(F)C(F)(F)C(F)(F)C(F)(F)C(F)(F)C(F)(F)F,outcome,[1],inactive
same,outcome,[2],inactive
CCOC(=O)C(O)(c1ccc(Cl)cc1)c1ccc(Cl)cc1,outcome,[1],inactive
same,AC50,[2],54.1 µM (active)
Clc1ccc(C(Cl)(Cl)Cl)cc1,outcome,[1],inactive
same,outcome,[2],inactive
CCCCCCCCCc1ccc(O)cc1,outcome,[1],inactive
same,outcome,[2],inactive
ClC(Cl)=C(c1ccc(Cl)cc1)c1ccc(Cl)cc1,outcome,[1],inactive
same,outcome,[2],inactive
CN(C)c1nc(=O)n(C2CCCCC2)c(=O)n1C,outcome,[3],inactive
same,outcome,[4],inactive
same,outcome,[5],inactive
same,outcome,[6],inactive
same,outcome,[7],inactive
same,outcome,[8],inactive
same,outcome,[9],inactive
same,outcome,[10],inactive
same,outcome,[2],inactive
CCSC(=O)N(CC)C1CCCCC1,outcome,[3],inactive
same,outcome,[4],inactive
same,outcome,[5],inactive
same,outcome,[6],inactive
same,outcome,[7],inactive
same,outcome,[8],inactive
same,outcome,[9],inactive
same,outcome,[10],inactive
same,outcome,[2],inactive
CC#Cc1cc(C)nc(Nc2ccccc2)n1,outcome,[1],inactive
same,outcome,[2],inactive
Cc1ccccc1O,outcome,[1],inactive
same,outcome,[2],inactive
Nc1ccc(-c2ccc(N)cc2)cc1,outcome,[1],inactive
same,AC50,[2],100 µM (active)
C1CC2OC2CC1C1CO1 (centres undefined),outcome,[1],inactive
same,outcome,[2],inactive
CCNc1nc(NC(C)C)nc(SC)n1,outcome,[3],inactive
same,outcome,[4],inactive
same,outcome,[5],inactive
same,outcome,[6],inactive
same,outcome,[7],inactive
same,outcome,[8],inactive
same,outcome,[9],inactive
same,outcome,[10],inactive
same,outcome,[2],inactive
ClC1=C(Cl)[C@]2(Cl)[C@@H]3[C@@H]4C[C@@H]([C@H]5O[C@@H]45)[C@@H]3[C@@]1(Cl)C2(Cl)Cl,AC50,[1],10.8 µM (active)
same,outcome,[2],inactive
CC(C)(O)C(=O)Nc1ccc([N+](=O)[O-])c(C(F)(F)F)c1,AC50,[1],38.5 µM (active) and 68.7 µM (active)
same,outcome,[2],inactive
Clc1ccc(C(c2ccccc2Cl)C(Cl)(Cl)Cl)cc1 (centres undefined),AC50,[1],393 nM (active) and 193 nM (active)
same,outcome,[1],inactive
same,AC50,[2],52.2 µM (active)
O=C(N[C@H]1CN2CCC1CC2)c1cc2ccoc2cn1,outcome,[1],inactive
same,outcome,[2],inactive
